This is a sample that favours compounds with a hit; in the whole collection about 7.9% have one here.
Lassa entry inh: qHTS for Inhibitors of binding or entry into cells for Lassa Virus. AID 540256, 2011. 300,000 tested, 1.2% active. Potency, µM (titrated, usually from 37.9 µM), for inactives: at the top dose activity change, negative = inhibition, most hits filed as inhibitors. Lassa virus pseudotype entry inhibition, cell reporter; calls by dose curve; tested in HEK293 cells; further: potency means the concentration at half of the fitted maximal effect; nearly all actives have a fitted effect of over 50% in size
HCV inh: qHTS Assay for Inhibitors of Hepatitis C Virus (HCV); 340,000 tested, 3.4% active; Potency, µM (top dose mostly 41.8 µM), for inactives: at the highest dose activity change, negative = inhibition, hits mostly inhibitors; Huh7.5.1 HCVcc-Cre infection, luciferase reporter, 44 h; active means well fitted inhibition curve with a large enough effect; inconclusive means small, poorly fitted or top-dose-only effect, or another doubt; inactive means no such curve, though single readings can be large or run the other way; further: potency means the concentration at half of the fitted maximal effect
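Seed cells (1,000/well) for 4 h; treat with compound and infect with HCVcc-Cre, moi about 0.5. Incubate 44 h, then detect luciferase activity.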
FMDV antiviral: High Throughput Screening for Foot and Mouth Disease Virus Antivirals | 410,000 tested, 1.2% active | Potency, µM (series often up to 57.9 µM), without a hit: at the top dose activity change, negative = inhibition, most hits filed as inhibitors | AID 1159524, 2015 | FMDV antiviral cell-based qHTS; calls by dose curve; tested in HEK293T cells; further: read-out not given here; potency means the concentration at half of the fitted maximal effect; nearly all actives have a fitted effect of over 45% in size
HCMV inh: qHTS Assay for inhibitors of the human cytomegalovirus (HCMV) | HFF cells, HCMV-luciferase reporter, 72 h; active compounds read low | activity change, negative = inhibition, % at 57.5 µM | 410,000 tested, 4.5% active | AID 1259415, 2018; in the data active means activity change below about -60%; inconclusive means no clear call, values can overlap the other calls; inactive means above about -39%
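Screen run at 2 compound doses on HFFs infected with reporter HCMV, MOI 1 PFU/cell. Luciferase activity from cell lysates at 72 h post infection gave inhibition relative to buffer-only and Salinomycin wells.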
Marburg entry inh: qHTS for inhibitors of binding or entry into cells for Marburg Virus; 300,000 tested, 1.8% active; Potency, µM (titrated, usually from 37.8 µM), without a hit: top-dose activity change, negative = inhibition, hits mostly inhibitors; Marburg virus pseudotyped entry inhibition, cell reporter; calls by dose curve; tested in HEK293 cells; further: potency means the concentration at half of the fitted maximal effect
The depositor's hits bear a star; ? = inconclusive; . = not tested or not shown; ! = not confirmed by another sample; [ ] = another dose, or the depositor's remark. On the % scale 0 is the no-effect control and ±100 the full control effect.

SMILES	Lassa entry inh	HCV inh	FMDV antiviral	HCMV inh	Marburg entry inh
Cc1ccc(C)c(-n2sc3ccc(F)cc3c2=O)c1	.	?	?	-86.8*	.
COc1cccc(N/C(SCc2ccccc2C)=C(/C#N)C(=O)NCc2cccs2)c1	?	-24.5%	-5.4%	-80.3*	?
COc1ccc(NC(=O)c2cc([N+](=O)[O-])ccc2NC(=O)CNCc2ccccn2)c(OC)c1	?	?	-13.3%	55.3	7.1%[46.1 µM]
O=S1(=O)CCN(c2ccccc2CC(c2c[nH]c3ccccc23)c2c[nH]c3ccccc23)CC1	?	?	-24.3%	-9.7	?
CCOc1ccc(C(c2c(O)cc(C)n(Cc3ccco3)c2=O)N2CCN(c3ccccc3)CC2)cc1 (configuration not stated)	-0.8%[46.1 µM]	.	?	7.0	.
COC(=O)c1cccnc1-n1c(=O)c2cccnc2n(Cc2cccc([N+](=O)[O-])c2)c1=O	.	-3.5%	-16.0%	-85.8*	.
CSc1ccc(-c2ccc(C(=O)NCC3CCCO3)c(N3CCC(O)CC3)n2)cc1 (configuration not stated)	.	.	46.5%	.	.
Cc1ccccc1-n1nc2c(c1NC(=O)C(C)(C)C)CS(=O)(=O)C2	.	18.7%	-16.8%	23.7	.
COc1ccc(-c2noc3c2-c2nc(-c4ccc(C)cc4)sc2CC3)cc1	.	15.9%	-23.6%	?	.
CCc1ccc(NC(=S)/N=C(\N)Nc2nc(C)c3cc(CC)ccc3n2)cc1	?	15.8µM*	?	-28.4	?
CC(C)(C)c1ccc(C(=O)NCC(c2cccs2)S(=O)(=O)c2cccs2)cc1 (configuration not stated)	?	.	0.0%	-34.0	.
Cn1cccc1/C=C1\Cc2ccccc2C1=O	.	?	55.9%	101.1	.
O=C(CCNC(=O)c1ccc([N+](=O)[O-])cc1)NCCc1ccccc1	0.7%[46.1 µM]	6.5%	2.4%	16.6	-0.3%[46.1 µM]
CNc1c(NS(=O)(=O)c2ccc(OC)cc2)c(=O)oc2ccccc12	-2.4%[46.1 µM]	-0.7%	0.8%	-28.3	-15.8%[46.1 µM]
O=C(O)CSc1nc2ccccc2o1	12.3%	17.0%	15.9%	27.4	?
CN[C@@H]1C[C@@H](c2ccc(Cl)c(Cl)c2)c2ccccc21	13µM*	.	.	.	4.61µM*
O=C1NC(=NCc2ccccc2)S/C1=C\c1ccccc1	-9.8%	18.2%	6.3%	-67.8*	23.7%
COc1ccc(CNc2nc(-c3c(C)noc3C)nc3ccccc23)c(OC)c1	.	.	-13.5%	.	.
CCN(CC)c1ccc(/C=N/NC(=O)c2ccco2)cc1	4.47µM*	?	-37.2%	26.5	7.31µM*
O=C1NC(Cc2ccccc2)c2nc3ccccc3c(=O)n2-c2cc3ccccc3cc21 (configuration not stated)	.	.	-13.1%	-19.6	.
Cc1ccc(Nc2cc(C)nn2-c2nc(C)cc(=O)[nH]2)cc1	1.58µM*	?	3.55µM*	.	2.82µM*
CN(C)CCCNC(=O)c1ccc(-c2nc(-c3ccc(Cl)cc3)cs2)cc1	?	10µM*	37.1%	33.6	?
O=S(=O)(NC1CCCC1)c1ccc(S(=O)(=O)N2CCc3ccccc32)cc1	?	?	?	-98.5*	?
CC(C)(C)c1ccc(C(=O)Nc2ccccc2NC(=O)c2ccco2)cc1	?	12.6µM*	-18.5%	-20.0	?
CC(=O)Oc1ccccc1/C=C1\CCOC1=O	0.0%	12.8%	.	-62.4*	-17.0%
SMILES	Lassa entry inh	HCV inh	FMDV antiviral	HCMV inh	Marburg entry inh
COc1cccc(Nc2nc(C(N)Cc3ccc(C(F)(F)F)cc3)cs2)n1 (configuration not stated)	.	.	0.0%	-90.4*	.
COCCC(=O)Nc1ccc2c(c1)CN(C(=O)CSC)CC2	8.3%[46.1 µM]	3.2%	-8.0%	10.1	?
CN(CCOc1ccc(Cl)cc1)C(=O)c1cc(S(=O)(=O)N2CCOCC2)ccc1N1CCCC1	.	?	?	-25.7	.
O=C(CNC(=O)c1ccc(S(=O)(=O)N2CCCC2)cc1)N/N=C/c1c(Cl)cccc1Cl	?	?	?	-71.6*	?
CCOC(=O)c1ccccc1OCc1cc(/C=N/n2cnnc2)ccc1OC	-20.2%	-9.6%	?	-6.7	0.103µM*
COc1cccc(-c2cccc(NC(=O)C3CCN(Cc4cnn(C)c4)CC3)c2)c1	6.7%	-3.2%	-14.7%	11.3	23.9%
CCOc1ccc(NC(=O)NC(C)c2c(-n3cccc3)sc3c2CCN(CC)C3)cc1 (configuration not stated)	11.9%[46.1 µM]	.	10.4%	-79.3*	.
Cc1cnc(SCC2CCCO2)nc1C1CCCN(C(=O)C2=NNC(=O)CC2)C1 (configuration not stated)	.	.	-3.5%	.	.
Cc1ccc(OCCNC(=O)c2cccc(Oc3ccc(C(F)(F)F)cc3[N+](=O)[O-])c2)cc1	?	?	?	-79.9*	15.3%
COc1ccc(/C=N/NS(=O)(=O)c2ccc(F)cc2)cc1COc1cc(F)ccc1[N+](=O)[O-]	-16.9%[46.1 µM]	?	-15.5%	-66.2*	-22.8%[46.1 µM]
Cn1c(N)c(C(=O)COC(=O)c2cc(C(F)(F)F)nc3ccccc23)c(=O)n(C)c1=O	1.5%	-6.0%[8.37 µM]	.	12.0	7.8%
CCOC(=O)c1c(C)[nH]c(C(=O)OCC(=O)Nc2cc(Cl)ccc2OC)c1C	-20.5%	13.3%	-13.5%	49.9	?
Cc1cc(Br)c(NC(=O)CN(C)CCOc2ccccc2)c(Br)c1	.	?	-5.0%	-26.1	.
O=C(N/N=C/c1ccc(OC(=O)c2ccc(Br)cc2)cc1)c1ccncc1	-9.9%	17.5%	26.3%	13.0	20.5%[46.1 µM]
CC(C)c1ccc(-n2c(-c3ccccc3)c[n+]3c2CCc2ccccc2-3)cc1	3.16µM*	?	11.2µM*	-97.6*	?
CCC1C(=NO)C(CC)C(c2ccccc2)NC1c1ccccc1 (configuration not stated)	?	?	?	-100.7*	?
CN(C)/C=C/C(=O)c1ccc2noc(-c3ccccc3)c2c1	-13.9%[46.1 µM]	?	-5.5%	-62.7*	5.2%[46.1 µM]
CCOc1cc(CNCCO)cc(Br)c1OCc1ccccc1	?	10µM*	-7.6%	?	?
COc1ccc(-c2cccc3c2OC(CNC(=O)c2ccc4c(c2)OCO4)C3)nn1 (configuration not stated)	.	.	31.2%	.	.
CCc1cc2c(=O)c(-c3ccc4c(c3)OCCO4)coc2cc1OC(=O)c1ccco1	?	10µM*!	18.8%	-33.5	?
C/C(=N\NC(=O)c1nnn(-c2nonc2N)c1CN(C)c1ccccc1)c1ccccn1	.	4.47µM*	-10.4%	.	.
Cc1ccc(C)c(N2CCN(C(=O)CN3CCSc4ccccc43)CC2)c1	?	.	0.0%	13.8	.
CCCc1ncc(CN2CCC(C(=O)Nc3cccc(-c4cscn4)c3)CC2)cn1	.	11.2µM*	-27.4%	-25.3	.
CCCCCCCCOC(=O)c1cc([N+](=O)[O-])c(Sc2ncnc3nc[nH]c23)c([N+](=O)[O-])c1	11.2µM*	9.5%	?	?	?

Source: PubChem
